Assay results as given in PubChem BioAssay (Tox21).
Several values for one entry are separate records, joined by “and”; a condition that tells them apart may be missing. Identical values can stand only once. Records with an inconclusive call do not appear. Entries that show only a call come without a potency. Some compounds were tested as several samples or in several runs, with calls that do not always agree. Activity calls are given as the source filed them. The call rests on the fitted dose curve; in most records, active means well fitted cell-killing curve with a large enough effect in the repeat runs; inconclusive means weak or mixed curves, or effect the other way; inactive means no such curve, though single readings can be large or run the other way.

Assay: qHTS assay to identify small molecule agonists of the farnesoid-X-receptor (FXR) signaling pathway - cell viability counter screen (AID 743218); further: nearly all actives have a fitted effect of over 45% in size
Settings: FXR-bla HEK293T viability, CellTiter-Glo luminescence, 16 h; series mostly up to 62.6 µM
Source text: U.S. Tox21 Program National Center for Advancing Translational Sciences [NCATS] NIH Chemical Genomics Center [NCGC] U.S. Environmental Protection Agency [EPA] National Institutes of Environmental Health Sciences [NIEHS] National Toxicology Program [NTP] U.S. Food and Drug Administration [FDA] Tox21 Assay Overview: The farnesoid-X-receptor (FXR), a nuclear hormone receptor, is highly expressed in liver, intestine, kidney and adrenal cortex. Natural ligands of FXR are the bile acids (Cholic acid, Chenodeoxy cholic acid etc). FXR is an important regulator of diverse metabolic pathways, including the bile acid homeostasis, lipid and glucose metabolisms. FXR regulates the expression of target genes by binding either as a monomer or as a heterodimer with the retinoid X receptor (RXR). Numerous studies have reported that FXR exerts protective function during cholestasis, diabetes, liver regeneration, and cancer. To identify compounds that activate FXR signaling, GeneBLAzer FXR-UAS-bla HEK 293T cell line (Invitrogen, Carlsbad, CA) containing a beta-lactamase reporter gene under the control of a UAS response element was used to screen the Tox21 10K compound library. The cytotoxicity of the Tox21 compound library against the FXR-bla cell line was tested in parallel by measuring the cell viability using CellTiter-Glo assay in the same wells.
Tox21 Assay Protocol Summary: FXR-bla cells were dispensed at 5000 cells/5uL/well in 1536-well black wall/clear bottom plates using a Multidrop Combi (Thermo Fisher Scientific, Waltham, MA) dispenser. After the assay plates were incubated at 37 C and 5% CO2 for 5 h, 23 nL of compounds dissolved in DMSO, positive controls or DMSO only was transferred to the assay plate by a Pintool station (Kalypsys, San Diego, CA). The assay plates were incubated at 37C for 16 h. After 1 uL of LiveBLAzerTM B/G FRET substrate was added using a Bioraptr Flying Reagent Dispenser (FRD) workstation (Beckman Coulter, Indianapolis, IN), the plates were incubated at room temperature for 2 h, and fluorescence intensity was measured by an Envision plate reader (PerkinElmer, Shelton, CT). For cell viability readout that measures cytotoxicity, 4uL/well of CellTiter-Glo reagent was added into the assay plates using a Bioraptr FRD. After 30 min incubation at room temperature, the luminescence intensity in the plates was measured using a ViewLux plate reader (PerkinElmer).
Potency means the concentration at half of the fitted maximal effect.

Row | Structure (SMILES) | Potency
1 | CN1CCOCC1 | inactive
2 | CCc1cccc2c3c([nH]c12)C(CC)(CC(=O)O)OCC3 (stereo not given) | inactive
3 | Cc1ccc(S(=O)(=O)O)cc1C | inactive
4 | CN(C)CCCN1c2ccccc2Sc2ccc(Cl)cc21 | 21.9 µM (active) and 26.6 µM (active)
5 | CCCN1C=CN(C)C1 | inactive
6 | C=CCOC(=O)C(=C)C | inactive
7 | C=CCCCCCCCCCC | inactive
8 | C=C[C@H]1CN2CC[C@H]1C[C@@H]2[C@@H](O)c1ccnc2ccc(OC)cc12 | 24.1 µM (active) and inactive
9 | COC(=O)CC(=O)OC | inactive
10 | CN(C)/N=N/c1nc[nH]c1C(N)=O | inactive
11 | CC(=O)Nc1ccc2c(c1)Cc1cc(NC(C)=O)ccc1-2 | inactive
12 | Cc1cccc(Nc2ccccc2C(=O)O)c1C | inactive
13 | CCO[Si](CCCNC(N)=O)(OCC)OCC | inactive
14 | NCCS(=O)(=O)O | inactive
15 | O=C(O)COCCN1CCN(C(c2ccccc2)c2ccc(Cl)cc2)CC1 (stereo not given) | inactive
16 | O=C(O)c1cc(=O)[nH]c(=O)[nH]1 | inactive
17 | Cc1ccc(C)c(O)c1 | inactive
18 | NCCOCCO | inactive
19 | [O-]/[N+](=N\O)c1ccccc1 | inactive
20 | Nc1ccc(O)c(N)c1 | inactive

Row | Structure (SMILES) | Potency
21 | O=C(O)c1ccc(O)cc1 | inactive
22 | CC1(C)O[C@@H]2C[C@H]3[C@@H]4C[C@H](F)C5=CC(=O)C=C[C@]5(C)[C@@]4(F)[C@@H](O)C[C@]3(C)[C@]2(C(=O)CO)O1 | inactive
23 | C=C1C[C@H]2[C@@H]3C=C(C)C4=CC(=O)CC[C@]4(C)[C@H]3CC[C@]2(C)[C@@]1(OC(C)=O)C(C)=O | inactive
24 | CCCCCC=O | inactive
25 | CC1(C)OC(=O)NC1=O | inactive
26 | CC(C)(C)c1cccc(C(C)(C)C)c1O | inactive
27 | OC[C@@H](O)[C@@H](O[C@@H]1O[C@H](CO)[C@H](O)[C@H](O)[C@H]1O)[C@H](O)[C@@H](O)CO | inactive
28 | CCC(=O)O[C@H]1[C@H](O[C@@H]2[C@@H](C)[C@H](O[C@H]3C[C@@](C)(OC)[C@@H](O)[C@H](C)O3)[C@@H](C)C(=O)O[C@H](CC)[C@@](C)(O)[C@H](O)[C@@H](C)C(=O)[C@H](C)C[C@@]2(C)O)O[C@H](C)C[C@@H]1N(C)C | 32.5 µM (active) and inactive
29 | CC1(C)NC(=O)N(c2ccc([N+](=O)[O-])c(C(F)(F)F)c2)C1=O | inactive
30 | CC[C@]12CCCN3CCc4c(n(c5ccccc45)[C@@](O)(C(=O)OC)C1)[C@@H]32 | inactive
31 | C1CN(SSN2CCOCC2)CCO1 | inactive
32 | Nc1cc(Cl)c(N)c(Cl)c1 | inactive
33 | CC(=O)O[C@]1(C(C)=O)CC[C@H]2[C@@H]3C=C(C)C4=CC(=O)CC[C@]4(C)[C@H]3CC[C@@]21C | inactive
34 | COc1ccc(C(=O)c2ccccc2O)c(O)c1 | inactive
35 | COc1cc([C@H]2Oc3cc([C@H]4Oc5cc(O)cc(O)c5C(=O)[C@@H]4O)ccc3O[C@@H]2CO)ccc1O | inactive
36 | c1ccc2cc3ccccc3cc2c1 | inactive
37 | CC(=O)OC(C)C | inactive
38 | ClC/C=C/CCl | inactive
39 | Clc1ccc(Sc2cc(Cl)c(Cl)cc2Cl)cc1 | inactive
40 | CC/C=C\C/C=C\C/C=C\CCCCCCCC(=O)O | inactive
